Measurements published in PubChem BioAssay AID977607 (Broad Institute, 2014).
The campaign covered roughly 1,500 compounds. About 460 (31%) were called active. Inconclusive results (about 1%) are left out.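 Rule for the calls: active = curve reaches 40% activation over neutral controls at an AC40 no higher than the top valid tested concentration; inconclusive = no clear call, values can overlap the other calls; inactive = signal moving opposite to the expected increase, and the rest.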 A selection follows. Potency and affinity values are given separately.

Assay: activators of glucose-dependent insulin secretion, dose response, cell-based, INS-1E, Gaussia luciferase, luminescence, cherry-pick, set 2 (AID 977607);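 note: 0% = median of the plate neutral control wells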
Conditions: INS-1E GLuc insulin secretion reporter, 2-3 h, hits give high values; at 35 µM, 100% = signal doubled over neutral wells unless noted

Max activation, inactive:
COc1ccc(CCNC(=O)CCn2c(=O)c3ccccc3n(CC(=O)NCC3CCCO3)c2=O)cc1OC (stereo unspecified) 20.3% [at 0.135 µM, 100% = signal doubled over neutral wells]
CCN(CC)C(=O)Cn1c(=O)oc2ccccc21 -21.2%
Cc1nccn1-c1ncnc2sc3c(c12)CCCC3 -26.7% [at 0.046 µM, 100% = signal doubled over neutral wells]
COc1ccc(/C=N/NC(=O)CN(C2=NS(=O)(=O)c3ccccc32)c2ccccc2)cc1OC 23.5%
CCOC(=O)N1CCN(C(=O)COc2ccccc2OC)CC1 19.9% [at 11 µM, 100% = signal doubled over neutral wells]
C=CCc1ccc(OCCOc2ccc(/C=N/n3cnnc3)cc2OCC)c(OC)c1 -24.1% [at 0.046 µM, 100% = signal doubled over neutral wells]
COc1ccc(/C=N/NS(=O)(=O)c2ccccc2)cc1OC 16.8%
Cc1cc(C)c2c(C)nn(C3CCCCC3)c2n1 20.5%
CSc1ccc(C(=O)C2CCCN(C(=O)c3ccc4c(c3)no[n+]4[O-])C2)cc1 (stereo unspecified) -36.5%
COc1ccc(-c2nc(C(=O)O)cs2)cc1OC 28.2% [at 0.42 µM, 100% = signal doubled over neutral wells]
CCOc1ccc(-c2nc(CSc3nnc(N)s3)cs2)cc1OC 23.2%
C=CCn1cnc2scc(-c3ccc(OC)cc3)c2c1=O -14.9% [at 1.2 µM, 100% = signal doubled over neutral wells]
COc1ccc(CC(=O)O/N=C(\N)c2ccccc2)cc1OC -13.5% [at 0.005 µM, 100% = signal doubled over neutral wells]
COc1ccc(C(=O)O/N=C(\N)c2ccc(OC)c(OC)c2)cc1 -23.3% [at 0.135 µM, 100% = signal doubled over neutral wells]
COc1ccc(OCC(=O)NNC(=O)Cn2c(=O)cnc3ccccc32)cc1 -15.3% [at 1.2 µM, 100% = signal doubled over neutral wells]
CC(=O)NCCc1nc2ccccc2n1CCOc1cccc(C)c1 -27.1%
O=C(c1ccccc1)c1ccc2ccccc2n1 -22.9% [at 0.0016 µM, 100% = signal doubled over neutral wells]
O=C(Nc1ccccc1Oc1ccsc1C(=O)O)c1ccccc1F 23.2% [at 0.42 µM, 100% = signal doubled over neutral wells]
Cc1cc(C)cc(C(=O)NC(=S)Nc2ccc(-c3cc4ccccc4oc3=O)cc2)c1 14.9%
O=C(NCC1CCCO1)C1CCC(N2C(=O)c3ccccc3C2=O)CC1 (stereo unspecified) 17.8% [at 11 µM, 100% = signal doubled over neutral wells]
CN1CCN(NC(=O)c2cccc(S(=O)(=O)N3CCCCCC3)c2)CC1 33% [at 1.2 µM, 100% = signal doubled over neutral wells]
CC1CCN(C(=O)c2cccc(S(=O)(=O)N3CCN(c4ccccc4)CC3)c2)CC1 35.2% [at 0.0016 µM, 100% = signal doubled over neutral wells]
CN(Cc1ccccc1)C(=S)NC(=O)c1ccc(-c2ccccc2)cc1 -29.1% [at 3.8 µM, 100% = signal doubled over neutral wells]
COc1cc(NC(=O)c2c(-c3ccccc3Cl)noc2C)c2ncccc2c1 -28.8% [at 11 µM, 100% = signal doubled over neutral wells]
Cc1cccnc1NC(=O)c1ccc(S(=O)(=O)N2CCCCC2)cc1 -21.1% [at 3.8 µM, 100% = signal doubled over neutral wells]
CC1CC(C)CN(CC(O)COCc2ccccc2F)C1 (stereo unspecified) -21.2% [at 0.0016 µM, 100% = signal doubled over neutral wells]
COc1ccc(OC)c(N(CC(=O)NN=C2CCN(C)CC2)S(=O)(=O)c2ccccc2)c1 -25.4% [at 0.135 µM, 100% = signal doubled over neutral wells]
CC(NC(=O)C1CCCN1S(=O)(=O)c1ccc2c(c1)n(C)c(=O)c(=O)n2C)c1ccccc1 (stereo unspecified) -14.2% [at 0.015 µM, 100% = signal doubled over neutral wells]
c1cc2c(cc1CN1CCN(C3CCCCCC3)CC1)OCO2 -12.6% [at 0.135 µM, 100% = signal doubled over neutral wells]
Cc1cc(S(=O)(=O)NCc2cccnc2)ccc1F -23% [at 3.8 µM, 100% = signal doubled over neutral wells]
COC(=O)c1sc2ccccc2c1NC(=O)c1cccs1 -14.7% [at 0.046 µM, 100% = signal doubled over neutral wells]
O=C(Nc1nonc1NC(=O)c1cccs1)c1cccs1 -48.2%
Cc1cc(C)nc(NC(=O)c2ccc(Cl)cc2Cl)n1 -21.7% [at 0.135 µM, 100% = signal doubled over neutral wells]
Cc1ccc(NC(=O)c2cccs2)cc1NC(=O)c1ccccc1Cl 18.8% [at 1.2 µM, 100% = signal doubled over neutral wells]
CCOC(=O)c1nc(NCc2cccnc2)c2ccccc2n1 -21% [at 1.2 µM, 100% = signal doubled over neutral wells]
CCCCNC(=O)c1ccccc1NC(=O)C1=C(C)OCCS1 -8.81% [at 0.005 µM, 100% = signal doubled over neutral wells]
